Many of the other results were omitted from the sample, so hits are more common in it than they were.
CBX7 inh – inhibitors of human CBX7 binding to H3K27me3 peptide; normalised signal (fraction of DMSO) (test concentration not listed); AID 1224903; AlphaScreen His6-CBX7 / biotin-H3K27me3 peptide binding; hits give low values; actives 1.1% (n = 66,000); O95931; in the data active = normalised signal below about 0.5
Target sequence (O95931 whole entry, looked up): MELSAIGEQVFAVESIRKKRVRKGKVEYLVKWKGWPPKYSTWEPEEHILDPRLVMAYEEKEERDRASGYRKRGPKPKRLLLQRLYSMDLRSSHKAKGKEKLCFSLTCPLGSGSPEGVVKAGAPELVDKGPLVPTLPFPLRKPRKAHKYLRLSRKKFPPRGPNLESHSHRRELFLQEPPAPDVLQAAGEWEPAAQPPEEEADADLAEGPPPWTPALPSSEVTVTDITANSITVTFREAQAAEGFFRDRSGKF
Active calls of the source: *; ! = a repeat was not active.

SMILES	CBX7 inh
CCC(=O)Nc1nc(C)c(-c2csc(Nc3cccc(C(=O)O)c3)n2)s1	0.97
c1ccc(C(Cc2nc(-c3cccnc3)no2)c2ccccc2)cc1	0.93
CCCN(CCC)S(=O)(=O)c1ccc(C(=O)Nc2nnc(COC)o2)cc1	0.82
Cc1[nH]c2ccc(OCc3ccccc3)cc2c1CCNC(=O)NC1CCCCC1	0.96
CC(=O)Nc1ccc(Oc2ccc3c(c2)C(=O)N(c2ccc(Br)cc2)C3=O)cc1	1
O=C(NCc1cccnc1)c1cc2c(s1)CS(=O)(=O)C2	0.96
CCc1ccc(-n2cc(-c3ccc(Cl)cc3)[nH]c2=O)cc1	0.96
Cc1ccc(C(=O)Nc2c(-c3cccs3)nc3ccccn23)cc1C	0.92
CC(O)Cn1c(=N)n(Cc2ccccc2)c2ccccc21 (centres undefined)	1
CCc1cc(-c2n[nH]c(C)c2Oc2ccccc2)c(O)cc1O	0.41*
Cc1ccc(C(c2ccccc2)N2CCN(CCCc3c[nH]c4ccccc34)CC2)cc1 (centres undefined)	0.49*
CCn1c(C(=O)N2CCC(C(=O)NCCc3ccc(S(N)(=O)=O)cc3)CC2)cc2sccc21	0.96
CCc1nnc(NC(=O)c2ccc(S(=O)(=O)N(CC(C)C)CC(C)C)cc2)o1	0.1*
Cc1nc2ccccn2c1-c1csc(Nc2ccc(N(C)C)cc2)n1	0.47*
COc1ccccc1-c1nnc(NC(=O)c2ccc(S(=O)(=O)N3CCC(C)CC3)cc2)o1	0.85
N#Cc1nc(COc2ccc(Br)cc2)oc1N1CCCC1	0.47*
Fc1cccc(Nc2nc(-c3ccccc3F)nc3ccccc23)c1	1.1
O=C(CCc1ccccc1)NC(c1cccs1)c1cc(Cl)c2cccnc2c1O (centres undefined)	0.45*
Cc1ccc(OCCCCc2c(C)n[nH]c2C)c(C(C)(C)C)c1	0.42*
Cc1cccc(NC2c3ccccc3C(=O)N2c2ccccn2)c1C (centres undefined)	0.99
COc1ccc(-c2nnc(NC(=O)c3ccc(S(=O)(=O)N4CCOCC4)cc3)o2)cc1	0.52
CCOc1ccc(-c2cnc3ccccc3n2)cc1	1.2
O=C(NCCCN1CCCCC1)c1ccc2c(c1)N(Cc1cccc(Cl)c1)C(=O)c1ccccc1S2	1.2
Cc1oc(-c2ccccc2Cl)nc1CS(=O)(=O)CC(=O)NCCCc1ccccc1	0.98
O=C(Nc1nc(-c2ccccn2)cs1)c1cccc(Oc2ccccc2)c1	0.039*
SMILES	CBX7 inh
COc1ccc(-n2cnc3cc(NCc4ccccc4OC)ccc32)cc1	0.31*
CCOc1ccc(-n2ccnc2SCC(=O)Nc2cc(Cl)ccc2OC)cc1	1.1
COc1ccc(-c2nc3cc(C(F)(F)F)cc(Br)c3nc2-c2ccc(OC)cc2)cc1	1.3
O=C(CCN1Cc2ccccc2C1)Nc1c2c(nc3c1CCC3)CCCC2	0.95
CCN(CCN(C)C)C(=O)Cn1nc(Cc2ccncc2)c2ccccc2c1=O	1.2
Oc1ccc(-c2nc(-c3ccccc3)c(-c3ccc(Oc4ccccc4)cc3)[nH]2)cc1O	0.45*
CCN(CCCNC(=O)C1CC(=O)N(CCc2ccccc2)C1)c1cccc(C)c1 (centres undefined)	0.99
O=C(Nc1ccc2nc3n(c(=O)c2c1)CCCCC3)c1ccccc1F	0.96
CCOc1ccc2nc(NC(=O)c3ccc(F)cc3)sc2c1	1
Cc1c(Cl)cccc1NC(=O)c1sc2ncn(Cc3cccc(F)c3)c(=O)c2c1C	1
COc1ccc(C(=O)N2CC(=O)Nc3ccc(C)cc3C2c2ccc(F)cc2)c(OC)c1 (centres undefined)	0.3*
Cc1ccc(NC(=O)C(c2ccccc2)N2CCc3ccccc32)cc1 (centres undefined)	0.55
COc1ccc(OC)c(NC(=O)c2c(NCc3cccnc3)sc3c2CCCC3)c1	0.6
Cc1noc(/C=C/c2cccs2)c1S(=O)(=O)N1CCCC(C(=O)N2CCC(C)CC2)C1 (centres undefined)	0.93
O=S(=O)(c1ccc(Cl)cc1)c1nc(-c2ccccc2F)oc1N1CCCCC1	0.6
CCOC(=O)c1cnc2c(C)cc(Cl)cc2c1Nc1ccc2c(c1)OCCO2	0.86
COc1ccccc1CNc1ccc2c(c1)ncn2-c1ccccc1OC	0.59
Cc1sc2nc(Cc3ccccc3)nc(Nc3ccccc3F)c2c1C	1.1
COc1ccc(-c2nc(-c3ccccc3)c(-c3ccc(Sc4ccccc4)cc3)[nH]2)cc1OC	0.73
COc1cc(CN2CCN(Cc3ccccc3Br)CC2)cc(OC)c1OC	1
COc1ccc(OC)c(CCNC(=O)C2CCN(c3nc4c(C)cc(C)cc4s3)CC2)c1	1.1
COc1cc(-c2nc(-c3ccccc3)c(-c3cccs3)[nH]2)cc(OC)c1O	0.48*
CCN1CCCc2cc(CN(C(=O)Nc3ccc(C)c(C)c3)C3CCCC3)ccc21	0.44*
Cc1ccccc1C(=O)Nc1sc2c(c1C(=O)N1CCCC1)CCC2	1.1
Cc1cc(Cl)ccc1NC(=O)CC1Sc2ccccc2NC1=O (centres undefined)	1
SMILES	CBX7 inh
COc1ccc(C(=O)NCCc2c(C)[nH]c3ccc(OCc4ccccc4)cc23)cc1OC	0.52
COc1cccc(CNc2ccc3c(c2)nc(C)n3Cc2ccccc2)c1OC	0.31*
O=c1[nH]c2ccccc2nc1Cc1ccc(Br)cc1	0.99
COc1ccc(-n2ccnc2SCC(=O)Nc2cc(Cl)ccc2OC)cc1	1.1
CCCCNS(=O)(=O)c1ccc2nc(-c3cccs3)cc(C(=O)NCCC(C)C)c2c1	0.87
Cc1ccn2c(Nc3ccc4c(c3)OCO4)c(-c3ccsc3)nc2c1	0.91
COc1ccc(-c2csc(Nc3cccc(O)c3)n2)cc1OC	0.87
CCCCN(CCCC)CC(O)CN(c1ccc(C)cc1)S(=O)(=O)c1ccc(C)cc1 (centres undefined)	0.97
Cc1ccn2c(Nc3ccc(C(C)C)cc3)c(-c3ccccn3)nc2c1	0.0075*
CCOc1ccc(CN(C)CCc2ccccn2)cc1	0.47*
CCCCN(C)S(=O)(=O)c1ccc(C(=O)Nc2c(C(=O)OCC)oc3ccccc23)cc1	1.1
Cn1nc(-c2ccccc2F)c2cc(C(=O)NCc3ccc(F)cc3Cl)sc21	0.83
CCn1c(C(=O)N2CCCC(C(=O)NC3CCC(C)CC3)C2)cc2sccc21 (centres undefined)	0.83
CCOc1ccc2nc(N3CCCC(C(=O)N4CCN(c5cccc(C)c5)C(C)C4)C3)sc2c1 (centres undefined)	0.49*
COc1ccc(OC)c(Nc2nc(-c3sc(NC(C)=O)nc3C)cs2)c1	0.65
CCOc1ccc(C(=O)Nc2ccc(-c3nc4cc(C)cc(C)c4o3)cc2)cc1	0.79
Cc1ccc(C)c(NC(=O)CSc2nccn2-c2ccc(Cl)cc2)c1	0.8
CCCc1ccc(-c2nc(-c3ccncc3)no2)cc1	1.1
O=C(Nc1nnc(C2CC2)o1)c1ccc(S(=O)(=O)N2CCCC2)cc1	0.45*
Cc1cccc(-c2nc(Nc3cccc(C(F)(F)F)c3)c3ccccc3n2)c1	1
Cc1ccc(NC(=O)Cn2cc(S(=O)(=O)c3ccc(C)cc3)c(=O)c3cc(Cl)ccc32)cc1	0.84
COc1ccc(CNc2sc3c(c2C(=O)Nc2ccc(OC)cc2OC)CCC3)cc1	0.83
Cc1ccc(Nc2c(-c3ccccn3)nc3ccc(Cl)cn23)cc1	0.77
Cc1nc2sccn2c1-c1csc(Nc2ccccc2)n1	0.74
CCCOc1ccc(C(=O)Nc2c(C(=O)c3ccc(Cl)cc3)oc3ccccc23)cc1	1
Cc1ccc2nc(-c3cccnc3)c(Nc3ccc4c(c3)OCCO4)n2c1	1
Cc1ccc(NC(=O)C2CCCN(S(=O)(=O)c3c(C)noc3C)C2)cc1C (centres undefined)	0.89
CCn1cnc2cc(NCc3ccc(OC)c(OC)c3)ccc21	0.95
